Laboratory results from PubChem BioAssay (Tox21).
Inconclusive results are not listed. Activity calls are given as the source filed them. Unless noted, the call rests on the fitted dose curve; in most records, active means well fitted curve in the direction sought with a large enough effect in the repeat runs; inconclusive means weak or mixed curves; inactive means no such curve, though single readings can be large; an effect the other way counts as inactive or inconclusive.

Experiments:
[1] = qHTS assay to identify small molecule agonists of the peroxisome proliferator-activated receptor delta (PPARd) signaling pathway - cell viability counter screen (AID 743211); further: nearly all actives have a fitted effect of over 55% in size
How it was run: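 Luminescent ATP viability assay (CellTiter-Glo, 30 min RT) in UAS-bla HEK293H cells carrying the PPAR delta reporter construct, 3000 cells/well, after a 17 h compound treatment at 37 C.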

[2] = biological target: Peroxisome proliferator-activated receptor delta (Homo sapiens) (UniProt Q03181); assay: qHTS assay to identify small molecule agonists of the peroxisome proliferator-activated receptor delta (PPARd) signaling pathway (AID 743212; calls by dose curve)
How it was run: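 GeneBLAzer UAS-bla HEK293H cells carrying a PPARδ construct were exposed to compounds at 37 °C. Beta-lactamase activity was read by FRET fluorescence after 2 h at room temperature with LiveBLAzer B/G substrate.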

[3] = qHTS assay to identify small molecule antagonists of the peroxisome proliferator-activated receptor delta (PPARd) signaling pathway - cell viability counter screen (AID 743213); further: nearly all actives have a fitted effect of over 50% in size
How it was run: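 HEK293H PPARd UAS-bla cells, 5 h pre-incubation, compound + L165041 300 nM final, 17 h 37 C; B/G FRET substrate 2 h RT; then CellTiter-Glo 30 min RT, luminescence.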

[4] = biological target: Bile acid receptor (Homo sapiens) (UniProt Q96RI1); assay: qHTS assay to identify small molecule antagonists of the farnesoid-X-receptor (FXR) signaling pathway (AID 743217; active means well fitted inhibition curve with a large enough effect in the signal ratio in the repeat runs, not every such curve was filed as active; the % refers to the signal ratio)
How it was run: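 HEK 293T FXR-UAS-bla, 5000 cells/well; compound + CDCA 50 uM final; 16 h, 37 °C; B/G FRET substrate 2 h RT; fluorescence.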

[5] = qHTS assay to identify small molecule agonists of the farnesoid-X-receptor (FXR) signaling pathway - cell viability counter screen (AID 743218); further: nearly all actives have a fitted effect of over 45% in size
How it was run: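 HEK 293T FXR-bla cells; 5 h pre-incubation, 16 h compound exposure at 37 C; LiveBLAzer substrate 2 h RT, then CellTiter-Glo 30 min RT, luminescence.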

[6] = biological target: Bile acid receptor (Homo sapiens) (UniProt Q96RI1); assay: qHTS assay to identify small molecule agonists of the farnesoid-X-receptor (FXR) signaling pathway (AID 743220; active means well fitted activation curve with a large enough effect in the signal ratio in the repeat runs, not every such curve was filed as active; the % refers to the signal ratio)
How it was run: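 Beta-lactamase reporter under UAS control in GeneBLAzer FXR HEK 293T cells (5000/well) measured with LiveBLAzer FRET substrate after 2 h at room temperature. Compound exposure lasted 16 h at 37C.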

[7] = qHTS assay to identify small molecule antagonists of the farnesoid-X-receptor (FXR) signaling pathway - cell viability counter screen (AID 743221; active means well fitted cell-killing curve with a large enough effect in the repeat runs, not every such curve was filed as active; further: nearly all actives have a fitted effect of over 50% in size)
How it was run: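 In GeneBLAzer FXR-UAS-bla HEK 293T cells stimulated with 50 uM chenodeoxycholic acid (final), compounds acted for 16 h at 37 C. Viability was assessed afterwards by CellTiter-Glo luminescence.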

[8] = biological target: Peroxisome proliferator-activated receptor delta (Homo sapiens) (UniProt Q03181); assay: qHTS assay to identify small molecule antagonists of the peroxisome proliferator-activated receptor delta (PPARd) signaling pathway (AID 743215; active means well fitted inhibition curve with a large enough effect in the signal ratio in the repeat runs, not every such curve was filed as active; the % refers to the signal ratio;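 further: cells stimulated with agonist L165041 at 300 nM final during compound exposure; series mostly up to about 62 µM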)
How it was run: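 Read-out is beta-lactamase FRET fluorescence, measured 2 h after substrate addition at room temperature. Beforehand, UAS-bla HEK293H cells carrying the PPARd reporter were exposed to compounds with L165041 at 300 nM final for 17 h at 37 C.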

[9] = biological target: Vitamin D3 receptor (Homo sapiens) (UniProt P11473); assay: qHTS assay to identify small molecule agonists of the vitamin D receptor (VDR) signaling pathway (AID 743222; calls by dose curve)
How it was run: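 VDR-bla cells, 2,000/well; 4 h preincubation 37C; cpd (DMSO) 16 h; LiveBLAzer B/G substrate 2 h RT; fluorescence intensity read.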

[10] = biological target: Vitamin D3 receptor (Homo sapiens) (UniProt P11473); assay: qHTS assay to identify small molecule antagonists of the vitamin D receptor (VDR) signaling pathway (AID 743223; active means well fitted inhibition curve with a large enough effect in the signal ratio in the repeat runs, not every such curve was filed as active; the % refers to the signal ratio)
How it was run: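 Agonist 1alpha,25-dihydroxyvitamin D3 (3 nM in well) was added with each compound to VDR-bla cells preincubated 4 h. Cells stood 16 h at 37C, then FRET substrate 2 h at room temperature; fluorescence intensity recorded.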
On the % scale 0 is the no-effect control and ±100 the full control effect.

Chain of Vitamin D3 receptor (Homo sapiens) (P11473 whole entry, looked up): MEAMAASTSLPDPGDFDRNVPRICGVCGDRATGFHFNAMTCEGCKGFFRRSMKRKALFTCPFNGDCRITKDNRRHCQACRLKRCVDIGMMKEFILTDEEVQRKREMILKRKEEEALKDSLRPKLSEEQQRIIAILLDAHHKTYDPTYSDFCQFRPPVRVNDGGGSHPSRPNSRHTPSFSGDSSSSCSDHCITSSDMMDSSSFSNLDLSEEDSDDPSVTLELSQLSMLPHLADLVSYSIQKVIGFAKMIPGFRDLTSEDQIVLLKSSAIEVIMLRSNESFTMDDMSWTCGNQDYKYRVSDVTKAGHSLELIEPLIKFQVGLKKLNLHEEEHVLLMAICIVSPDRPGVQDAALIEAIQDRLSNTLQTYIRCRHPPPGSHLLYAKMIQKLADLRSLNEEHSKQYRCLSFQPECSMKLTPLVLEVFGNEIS
Chain of Peroxisome proliferator-activated receptor delta (Homo sapiens) (Q03181 whole entry, looked up): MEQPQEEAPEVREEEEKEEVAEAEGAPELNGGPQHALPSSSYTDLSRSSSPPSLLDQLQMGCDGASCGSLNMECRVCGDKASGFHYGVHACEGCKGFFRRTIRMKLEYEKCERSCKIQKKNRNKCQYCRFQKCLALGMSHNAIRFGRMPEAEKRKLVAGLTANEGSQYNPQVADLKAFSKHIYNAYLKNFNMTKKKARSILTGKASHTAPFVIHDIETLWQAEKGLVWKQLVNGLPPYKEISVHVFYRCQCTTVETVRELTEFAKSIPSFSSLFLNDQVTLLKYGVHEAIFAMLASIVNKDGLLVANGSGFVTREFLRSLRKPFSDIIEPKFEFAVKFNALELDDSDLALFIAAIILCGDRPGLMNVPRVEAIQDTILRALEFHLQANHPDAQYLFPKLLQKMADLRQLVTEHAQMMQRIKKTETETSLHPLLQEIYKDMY
Chain of Bile acid receptor (Homo sapiens) (Q96RI1 whole entry, looked up): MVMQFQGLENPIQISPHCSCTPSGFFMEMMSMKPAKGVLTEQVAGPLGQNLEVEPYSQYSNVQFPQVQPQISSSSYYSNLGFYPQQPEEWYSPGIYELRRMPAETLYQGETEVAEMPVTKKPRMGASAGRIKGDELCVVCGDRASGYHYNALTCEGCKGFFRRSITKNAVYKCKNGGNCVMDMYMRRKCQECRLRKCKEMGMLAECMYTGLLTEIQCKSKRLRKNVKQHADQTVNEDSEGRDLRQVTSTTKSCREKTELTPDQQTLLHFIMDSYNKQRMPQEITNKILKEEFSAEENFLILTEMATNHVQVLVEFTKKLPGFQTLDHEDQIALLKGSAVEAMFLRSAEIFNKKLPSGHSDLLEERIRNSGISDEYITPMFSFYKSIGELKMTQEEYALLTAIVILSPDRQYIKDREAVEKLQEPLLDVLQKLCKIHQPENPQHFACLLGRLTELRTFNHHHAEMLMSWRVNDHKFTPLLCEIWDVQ

OCc1cccnc1
inactive: outcome [1] | outcome [2] | outcome [3] | outcome [4] | Potency [5] | outcome [6] | Potency [7]

O=C(O)CCCC[C@@H]1SC[C@@H]2NC(=O)N[C@@H]21
inactive: outcome [1] | outcome [2] | outcome [3] | Potency [8] | Potency [5] | Potency [7] | outcome [9] | outcome [10]

C/C=C1/CC2C=CC1C2 (configuration not stated)
inactive: outcome [1] | outcome [2] | outcome [3] | Potency [5] | Potency [7] | outcome [9] | outcome [10]

O=C(O)c1ccc(C(=O)O)cc1
inactive: outcome [1] | outcome [2] | outcome [3] | Potency [8] | Potency [5] | Potency [7] | outcome [9] | outcome [10]

C[Si](O[Si](C)(C)C)O[Si](C)(C)C
inactive: outcome [1] | outcome [2] | Potency [8] | outcome [4] | Potency [5] | outcome [6] | Potency [7] | outcome [9]

CCCCCCOCCO
inactive: outcome [1] | outcome [2] | outcome [3] | Potency [8] | Potency [5] | Potency [7] | outcome [9] | outcome [10]

c1c[nH]cn1
inactive: outcome [1] | outcome [2] | outcome [3] | Potency [8] | Potency [5] | Potency [7] | outcome [10]

CCCCCCCCCCCCS
inactive: outcome [1] | outcome [2] | Potency [8] | Potency [5] | Potency [7]

C#C[C@]1(O)CC[C@H]2[C@@H]3CCC4=CC(=O)CC[C@@H]4[C@H]3CC[C@@]21C
inactive: outcome [1] | outcome [2] | Potency [8] | Potency [5] | Potency [7]

CCCCCC/C(C=O)=C\c1ccccc1
inactive: outcome [1] | outcome [2] | Potency [8] | outcome [4] | Potency [5] | outcome [6] | Potency [7] | outcome [9] | outcome [10]

O=C=NCCCCCCN=C=O
inactive: outcome [1] | outcome [2] | Potency [8] | outcome [4] | Potency [5] | outcome [6] | Potency [7] | outcome [9]

OCC(CO)(CBr)CBr
inactive: outcome [1] | outcome [2] | Potency [8] | outcome [4] | Potency [5] | outcome [6] | Potency [7]

CC(=O)Nc1ccccc1
inactive: outcome [1] | outcome [2] | Potency [8] | outcome [4] | Potency [5] | outcome [6] | Potency [7] | outcome [9]

C=CCNC(N)=S
inactive: outcome [1] | outcome [2] | Potency [8] | Potency [5] | Potency [7]

CCCCCCCCCCCCc1ccccc1
inactive: outcome [1] | outcome [2] | Potency [8] | outcome [4] | Potency [5] | outcome [6] | Potency [7] | outcome [9]

COc1ccc(Nc2ccccc2)c(C)c1
inactive: outcome [1] | outcome [2] | Potency [8] | Potency [5] | Potency [7]

OC[C@H]1O[C@@](CO)(O[C@H]2O[C@H](CO)[C@@H](O)[C@H](O)[C@H]2O)[C@@H](O)[C@@H]1O
inactive: outcome [1] | outcome [2] | Potency [8] | outcome [4] | Potency [5] | outcome [6] | Potency [7]

FC(F)(F)c1ccc(Cl)c(Cl)c1
inactive: outcome [1] | outcome [2] | Potency [8] | Potency [5] | Potency [7]

CCN(CC)CCCC(C)Nc1ccnc2cc(Cl)ccc12 (configuration not stated)
inactive: outcome [1] | outcome [2] | viability change, negative = cytotoxic [3] -17.6% [at 6.26 µM] | Potency [8] | Potency [5] | Potency [7] | activity change, negative = inhibition [10] 1.54% [at 6.95 µM]

C=C(C)C(=O)O[C@H]1C[C@@H]2CC[C@@]1(C)C2(C)C
inactive: outcome [1] | outcome [2] | outcome [3] | Potency [8] | Potency [5] | Potency [7] | outcome [9] | outcome [10]

CCCCCCCCC/C=C/CC1CC(=O)OC1=O (configuration not stated)
inactive: outcome [1] | outcome [2] | outcome [3] | outcome [4] | outcome [6] | Potency [7] | outcome [9] | outcome [10]

Nc1cc([N+](=O)[O-])ccc1O
inactive: outcome [1] | outcome [2] | Potency [8] | Potency [5] | Potency [7]

CC1=CCC2CC1C2(C)C (configuration not stated)
inactive: outcome [1] | outcome [2] | outcome [3] | Potency [5] | Potency [7] | outcome [9]

O=C(O)c1cc(O)c(O)c(O)c1
inactive: outcome [1] | outcome [2] | outcome [3] | Potency [8] | Potency [5] | Potency [7] | outcome [10]

O=C(O)c1cc(=O)c2c(OCC(O)COc3cccc4oc(C(=O)O)cc(=O)c34)cccc2o1
inactive: outcome [1] | outcome [2] | Potency [8] | Potency [5] | Potency [7]

CN(C)CCOCCN(C)C
inactive: outcome [1] | outcome [2] | Potency [8] | outcome [4] | Potency [5] | outcome [6] | Potency [7] | outcome [9] | outcome [10]

Cc1ccc(S(N)(=O)=O)cc1
inactive: outcome [1] | outcome [2] | outcome [3] | Potency [5] | outcome [6] | Potency [7] | outcome [10]
